Bioassay records: PubChem BioAssay, National Center for Advancing Translational Sciences (NCATS)
An excerpt weighted towards active compounds, which were near 0.41% of everything screened.
aGlu spleen mod: lysosomal alpha-glucosidase (human) modulation. P10253. human spleen homogenate, 4-MU-alpha-glucoside fluorescence. Potency, µM (top dose mostly 79.9 µM), usual class: inhibitors. 0.006% of 240,000 active
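Human spleen homogenate (1 ug) with 4-methylumbelliferyl-alpha-D-glucopyranoside (1 mM final) in 50 mM citrate/phosphate pH 5.0, 0.01% Tween-20; 40 min at 37 C. Stopped at pH 10; 4-MU fluorescence Ex 365/Em 440 nm; AC50 by Hill fit.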
GLA inh pH 4.5: inhibitors of human alpha-galactosidase A at pH 4.5. AID 1467. activity change, negative = inhibition, % at 105 µM. purified enzyme, 4-MU-alpha-Gal fluorescence, pH 4.5. 230,000 tested, under 10 active
N370S GC mod: inhibits or activates N370S mutant glucocerebrosidase; P04062; N370S GC spleen homogenate, 4MU-glucoside fluorescence; Potency, µM (top dose mostly 59.4 µM), most hits filed as inhibitors; 0.092% of 330,000 active
GAA inh: inhibitors of human lysosomal alpha-glucosidase; P10253; purified human GAA, 4-MU-alpha-glucoside fluorescence; 0.005% of 200,000 active; Potency, µM (top dose mostly 76.9 µM), usual class: inhibitors
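qHTS format, compound range up to 77 uM. Human lysosomal enzyme at 4 nM, 400 uM 4-MU glucoside substrate, pH 5.0, 20 min room temperature; fluorescence after alkaline stop gives activity normalized to controls.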
GAA glycogen: inhibitors or activators of human alpha-glucosidase glycogen cleavage | Potency, µM (top dose mostly 76.4 µM), hits mostly inhibitors | recombinant GAA, glycogen substrate, Amplex Red glucose oxidase fluorescence | 0.38% of 300,000 active | P10253;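 also: the screen sought inhibitors and activators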
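Recombinant human enzyme (4 nM); glycogen substrate; 37 C, 40 min, pH 5.0. Readout: coupled glucose oxidase/Amplex Red fluorescence.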
aGal spleen mod: inhibits or activates alpha-galactosidase in human spleen homogenate. P06280. human spleen homogenate, 4MU-alpha-Gal fluorescence, 40 min. Potency, µM (doses to about 80 µM), usual class: inhibitors. 0.008% of 240,000 active
Target sequence (P06280 32-429 limits assumed): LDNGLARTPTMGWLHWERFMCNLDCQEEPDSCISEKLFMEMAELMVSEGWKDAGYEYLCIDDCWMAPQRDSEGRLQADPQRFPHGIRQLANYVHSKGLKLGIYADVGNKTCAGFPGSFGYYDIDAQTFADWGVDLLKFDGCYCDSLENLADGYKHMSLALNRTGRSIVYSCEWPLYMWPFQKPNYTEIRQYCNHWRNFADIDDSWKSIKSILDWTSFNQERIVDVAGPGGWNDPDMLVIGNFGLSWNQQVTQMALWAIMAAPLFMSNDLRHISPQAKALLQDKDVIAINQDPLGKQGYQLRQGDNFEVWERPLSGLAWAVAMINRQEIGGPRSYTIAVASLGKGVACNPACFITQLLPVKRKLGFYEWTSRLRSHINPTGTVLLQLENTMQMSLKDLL
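Fluorogenic readout (Ex 365/Em 440 nm) of 4-methylumbelliferone released from 1 mM 4-MU-alpha-galactoside by spleen homogenate, 40 min at 37C, pH 5.0. Data normalized to no-enzyme and enzyme controls; Hill-equation AC50 from compound titrations.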
Numbers stand for hits; n = inactive; u = inconclusive; x = no result given; [ ] = dose if it differs, or a comment. Calls follow the shape of the dose curve; as a rule, active = well fitted curve in the direction sought with a large enough effect; inconclusive = small, poorly fitted or top-dose-only effect, or another doubt; inactive = no such curve, though single readings can be large; an effect the other way counts as inactive or inconclusive.

SMILES	aGlu spleen mod	GLA inh pH 4.5	N370S GC mod	GAA inh	GAA glycogen	aGal spleen mod
C=CCNC(=S)NNc1nc(Nc2ccccc2)nc(N2CCCCC2)n1	n	n	n	n	16µM	n
O=C1CC(N2CCN(c3ccc(O)cc3)CC2)C(=O)N1c1ccc2c(c1)OCO2 (stereo not drawn)	n	n	n	n	16µM	n
CCc1ccc(Nc2c([N+](=O)[O-])c(=O)oc3ccccc23)cc1	n	n	n	x	n	n
Cc1cc(Nc2ccccc2)n(-c2ccc(Br)cc2)n1	n	n	n	n	u	n
CCOC(=O)C1=C(C)NC(SCc2cc(=O)[nH][nH]2)=C(C#N)C1c1cccs1 (stereo not drawn)	n	n	n	n	31.4µM	n
COc1cc2c(cc1OC)-c1cc3nc4ccccc4nc3n1C(C)(C)C2	n	u	n	x	x	n
CSc1ncc(C(=O)Nc2cccc(Cl)c2C)c(-c2ccccc2)n1	x	x	x	x	n	x
Cc1cc(Nc2ccc(Cl)cc2)n(-c2ccccc2)n1	n	n	n	n	u	n
Cc1ccc(-c2nc(Nc3ccc(N4CCOCC4)cc3)c3ccccc3n2)cc1	n	n	14µM	x	n	n
Cc1ccc(/C=N/c2sc3c(c2C#N)CCCCC3)o1	n	n	n	n	u	n
Nc1cc(CN2C(=O)c3ccccc3C2=O)cc(Cl)c1O	n	n	n	n	7.9µM	n
Cc1ccc(NC(=O)C(=O)NCC(c2cccnc2)N2CCN(Cc3ccccc3)CC2)cc1 (stereo not drawn)	x	x	x	x	n	x
Cc1c(Cl)cccc1NC(=O)c1cc2sccc2n1Cc1ccc(F)cc1	x	x	x	x	n	x
C#CCOCCOCCOCCNc1nc(N2CCN(C(=O)CCCCCCCCCCNC(=O)[C@H]([C@@H](C)CC)n3cc(CCCCN=C(N)N)nn3)CC2)nc(N2CCN(C(=O)CCCCCCCCCCNC(=O)[C@H](CCCN=C(N)N)n3cc(C[C@@H](C)CC)nn3)CC2)n1	x	x	8.91µM	x	x	x
CC(C)(C)/C(O)=C/c1nc2cc(Cl)ccc2oc1=O	n	n	n	x	3.2µM	n
Cc1cccc2nc(-c3ccco3)c(Nc3ccc4c(c3)OCO4)n12	n	n	n	n	u	n
O=C1Nc2ccccc2/C1=N\N=C\c1ccc(O)c(O)c1	n	n	n	n	6.3µM	n
CCCCC(=O)NNC(=S)NC(=O)c1ccc(C)cc1	n	n	n	u	n	n
Cc1cccc(-c2nc3c4c(-c5ccccc5)c(-c5ccccc5)oc4ncn3n2)c1	x	x	x	x	n	x
CCC(C)NC(=O)c1ccc(Cn2c(=O)c3cccn3c3cccnc32)cc1 (stereo not drawn)	x	x	x	x	n	x
CC(=O)Nc1c(C(=O)O)[nH]c2ccccc12	n	n	n	n	n	n
Cc1ccc(-n2nc(C)c3c2OC(N)=C(C#N)C3c2ccco2)cc1 (stereo not drawn)	n	n	n	n	u	n
O=C1CC(c2ccc(O)c(O)c2)Oc2c1ccc(O)c2O (stereo not drawn)	n	n	n	x	11µM	n
CCNc1nc(NCC)nc(N(C)N)n1	n	n	n	n	35.5µM	n
Oc1ccc(/C=N/N2CCN(C3c4ccccc4-c4ccccc43)CC2)cc1O	n	n	n	x	10µM	n
SMILES	aGlu spleen mod	GLA inh pH 4.5	N370S GC mod	GAA inh	GAA glycogen	aGal spleen mod
CCCCN1C[C@H](O)[C@@H](O)[C@H](O)[C@H]1CO	1.6µM	x	x	6.3µM	2.5µM	n
Oc1ccc(N2CCN(C(c3cccs3)c3nnnn3CCc3ccccc3)CC2)cc1 (stereo not drawn)	n	n	u	n	28µM	n
S=C(NCc1ccccc1)Nc1cccc(Cl)c1	n	n	u	n	n	n
CCOC(=O)NC1(NC2CCCCC2)Oc2ccccc2O1	n	n	n	n	8.91µM	n
Oc1ccc(/C=N/Nc2nccnc2Cl)cc1	n	n	n	n	11µM	n
Cc1[nH]n(-c2cccc3ccccc23)c(=O)c1/C=N/c1sc2c(c1C#N)CCC2	n	n	n	n	20µM	n
O=C(CCSc1ccc(Cl)cc1)N1CCN(c2ccc(O)cc2)CC1	n	n	n	x	18µM	n
COc1ccc(N2CCN(C(=O)c3cc4c(-c5ccccc5F)nn(C)c4s3)CC2)cc1	x	x	x	x	n	x
Cc1ccn2c(NCc3ccccc3)c(-c3cccs3)nc2c1	n	n	11µM	n	u	n
